From PubChem BioAssay AID1963822 (ICCB-Longwood Screening Facility, Harvard Medical School, 2024) come the findings set out here.

This assay can be described thus: growth inhibitors of anaerobic choline-fed gram-negatives, minimal medium, absorbance (AID 1963822). Conditions: Gram-negative bacterium anaerobic choline minimal medium.
The mark [1] stands for this setting: measured here: choline growth z-score, timepoint 1, stronger effect = lower value.

Structures are written as SMILES. Out of some 55,000 compounds screened, about 90 (0.2%) were called active. The rule behind the calls is not given here. Only a selection was taken, and actives are over-represented in it overall.

In the case of `CCOc1cc(-c2noc(CCCC(=O)Nc3cccnc3)n2)ccc1OC`, the z-score was -0.11 (inactive) (stronger effect = lower value) and -0.21 under setting [1].
With `COC(=O)c1cc(S(=O)(=O)N2CCCC2C(=O)N2CCc3ccccc32)cn1C` (stereo not drawn), the z-score was -0.38 (inactive) (stronger effect = lower value) and -0.18 under setting [1].
On to `CCSc1nc2ccc(NS(=O)(=O)Cc3cc(C)ccc3C)cc2s1`, for which the z-score runs as follows: (stronger effect = lower value) 1.35 (inactive); under setting [1], 0.62.
In the case of `Cc1cccc(-c2nn3c(=O)cc(CN4CCN(C(=O)c5cccc(Br)c5)CC4)nc3s2)c1`, the z-score reads like this: (stronger effect = lower value) 0.88 (inactive); under setting [1], 0.71.
On to `C=CCn1c(=O)c(=O)n(Cc2ccc(C(=O)N3CCC(N4CCCCC4)CC3)cc2)c2ccccc21`, for which the z-score reads like this: (stronger effect = lower value) 0.52 (inactive); under setting [1], 0.14.
For `Cc1ccc(-c2cc(C(=O)N3CCN(C)CC3)no2)cc1C`, in that order: -2.15 (inactive) and -1.67.
Take `Cc1cn(C)c(CC(=O)NC2CCN(Cc3ccccc3)CC2)c1C(=O)O`: the z-score was -0.86 (inactive) (stronger effect = lower value) and 0.19 under setting [1].
As for `COc1ccc2nc(-n3nc(C)c4c3NC(=O)CC4c3ccc4c(c3)OCO4)sc2c1` (stereo not drawn), the z-score (stronger effect = lower value) is 1.23 (inactive) and the z-score under setting [1] is 1.32.
For `Cc1ccc(-n2cc(C(=O)O)c3ccccc3c2=O)cc1` the same measures were 1.03 (inactive) and 0.91.
With `COc1cc(OC)cc(N2C=C(C#N)S(=O)(=O)c3cc(F)ccc32)c1`, the z-score was 0.71 (inactive) (stronger effect = lower value) and 0.22 under setting [1].
For `Cc1nc(-c2csc(S(=O)(=O)N3CCCC(C(=O)N4CCCCC4)C3)c2)no1` (stereo not drawn), in that order: 0.63 (inactive) and -0.32.
For `CNC(=O)c1ccc(NC(=O)N2CCCCc3ccccc32)cc1` the same measures were 0.76 (inactive) and -0.19.
For `COc1cc(C2Nc3c(C)cc(C)cc3[C@H]3OCC[C@@H]23)cc(Br)c1OC` (stereo partly drawn) the same measures were 0.49 (inactive) and 0.1.
As for `CCCCCCCC/C=C\CCCCCCCC(=O)OC[C@H](CO)OC(C)=O`, the z-score reads like this: (stronger effect = lower value) 0.47 (inactive); under setting [1], 0.34.
For `CCCC[C@H](C)C[C@H](O)/C=C/[C@@H]1[C@@H](CCCCCCC(=O)O)[C@@H](O)C[C@H]1O`, in that order: 0.5 (inactive) and -0.78.
Regarding `Cc1ccc(/C=C/c2nn3c(-c4ccoc4C)nnc3s2)cc1C`, the z-score was -0.03 (inactive) (stronger effect = lower value) and 0.36 under setting [1].
For `CC(=O)Nc1ccc(S(=O)(=O)N2CCN(Cc3nc4cccnc4n3-c3ccc(C)cc3)CC2)cc1` the same measures were 0.91 (inactive) and -0.17.
For `CCCn1c(=O)c2ccccc2n2c(=O)n(CC(=O)c3ccc(C)cc3C)nc12` the same measures were -0.82 (inactive) and -0.89.
For the compound `CCCCCC(=O)CC[C@H]1[C@H](O)CC(=O)[C@@H]1C/C=C\CCCC(=O)O`, the z-score runs as follows: (stronger effect = lower value) 0.71 (inactive); under setting [1], 1.09.
Turning to `CCOc1ccc(NC(=O)Nc2ccc(Cn3cnc(-c4nc(-c5ccc(Cl)cc5)no4)c3)cc2)cc1`, the z-score by setting is: (stronger effect = lower value) 0.25 (inactive); under setting [1], 0.58.
As for `CC(C)n1cnc(S(=O)(=O)N2CCC(C(=O)N3CCCC3)CC2)c1`, the z-score is 0.57 (inactive) (stronger effect = lower value) and -0.23 under setting [1].
Turning to `Cc1ccc(C(C)C)c(OC(C)C(=O)Nc2onc3c2CCCC3)c1` (stereo not drawn), the z-score (stronger effect = lower value) was -0.74 (inactive) and the z-score under setting [1] was -0.51.
Regarding `CC(=O)N1CCCN(S(C)(=O)=O)CC1`, the z-score reads like this: (stronger effect = lower value) 0.45 (inactive); under setting [1], 1.28.
For `CCCCC(=O)Nc1cc(N2CCn3c(nc4ccccc43)C2)ccc1C`, in that order: -0.54 (inactive) and 0.09.
For `O=C(NCCc1cnc[nH]1)c1ccc(Cn2c(SCc3ccc(F)cc3)nc3cccnc32)cc1` the same measures were -0.7 (inactive) and -0.94.
Take `Cc1cc(C)nc(SCCn2c(N3CCC(C)CC3)nc3c2c(=O)[nH]c(=O)n3C)n1`: the z-score (stronger effect = lower value) is 0.25 (inactive) and the z-score under setting [1] is 0.24.
For `Cc1ccc2c(c1)OCC(=O)N2CC(=O)O` the same measures were -1.28 (inactive) and -1.54.
Turning to `O=C(NC1CC1)C1CCCN(c2ccc3cc(S(=O)(=O)N4CCCCC4)ccc3n2)C1` (stereo not drawn), the z-score is -0.89 (inactive) (stronger effect = lower value) and -0.76 under setting [1].
As to `COc1ccc(NC(=O)CSc2nc3ccccc3n2Cc2ncc(C)c(OC)c2C)cc1`, the z-score was 0.8 (inactive) (stronger effect = lower value) and 0.74 under setting [1].
For `CCN1CCN(C(=O)C2CCCN(S(=O)(=O)c3cc(-c4noc(C5CC5)n4)sc3C)C2)CC1` (stereo not drawn) the same measures were 0.63 (inactive) and 0.78.
Take `CCC1Oc2cc(S(=O)(=O)N3CCCC(C(=O)N4CCc5ccccc54)C3)c(C)cc2NC1=O` (stereo not drawn): the z-score was 0.06 (inactive) (stronger effect = lower value) and -0.03 under setting [1].
For `O=C(NC1CC1)c1snc(-c2ccccn2)c1NC(=O)C1CC1`, in that order: 0.58 (inactive) and 1.01.
For `COc1ccc(-c2nc(SCC(=O)Oc3ccc(C)cc3C)n3[nH]c(=O)cc3n2)cc1`, in that order: -0.54 (inactive) and -0.44.
For `O=C(NC1CCCc2ccccc21)c1ccc(-c2cc(N3CCOCC3)ncn2)cc1` (stereo not drawn), in that order: 0.49 (inactive) and -1.29.
As for `COc1ccc(-c2cc3nc(C)cc(N4CCOCC4)n3n2)cc1OC`, the z-score reads like this: (stronger effect = lower value) 0.32 (inactive); under setting [1], -0.41.
Take `O=C(NCCC1=CCCCC1)C1CCN(c2cc(-c3cccc(F)c3)ncn2)CC1`: the z-score is, setting by setting: (stronger effect = lower value) 1.01 (inactive); under setting [1], 0.77.
As to `COC(=O)CC1=CC(=O)N(CC(=O)Nc2ccc(C)cc2Br)c2ccccc2N1`, the z-score was 0.27 (inactive) (stronger effect = lower value) and 0.25 under setting [1].
For `COc1cc(OC)cc(C(=O)Nc2nc(CC(=O)Nc3ccc(OC)c(OC)c3)cs2)c1`, in that order: -0.43 (inactive) and -0.34.
For `O=C(CN(Cc1ccccc1)S(=O)(=O)c1ccc(Br)cc1)N1CCN(c2ccc(F)cc2)CC1` the same measures were 0.95 (inactive) and 0.76.
For `Cc1ccc(-n2nc(N3CCCN(C(=O)C4CCC4)CC3)ccc2=O)cc1C` the same measures were -0.57 (inactive) and 1.18.
For the compound `CCCN1C(=O)c2ccccc2Sc2cc(-c3noc(/C=C/c4ccccc4)n3)ccc21`, the z-score by setting is: (stronger effect = lower value) -0.13 (inactive); under setting [1], 0.3.
For `Cc1[nH]nc2c1C(C(=O)c1cccc(Cl)c1)CC(=O)N2` (stereo not drawn), in that order: 0.36 (inactive) and 0.1.
For `COc1cccc(CSc2nc3c(-c4ccccc4)c[nH]c3c(=O)[nH]2)c1` the same measures were 0.44 (inactive) and -0.28.
For `CCC1(CC)Cc2ccccc2-c2[nH]c(=O)n(CC3=CCCO3)c(=O)c21`, in that order: 0.12 (inactive) and -1.14.
In the case of `Cc1nn(CC(=O)NCCc2c[nH]c3ccccc23)c(=O)c2noc(C)c12`, the z-score is -1.18 (inactive) (stronger effect = lower value) and -0.02 under setting [1].
Consider `COc1cc2[nH]c(=O)n(CCCC(=O)NCCCN3CCN(c4cccc(Cl)c4)CC3)c(=O)c2cc1OC`, for which the z-score by setting is: (stronger effect = lower value) -0.27 (inactive); under setting [1], 0.11.
`Brc1ccc(-c2nn[nH]n2)cc1`: the z-score is, setting by setting: (stronger effect = lower value) -1.32 (inactive); under setting [1], -1.04.
For `O=C(CSc1ccccc1)N1CCN(Cc2cc(=O)n3nc(-c4ccccc4F)sc3n2)CC1`, in that order: 0.75 (inactive) and 0.13.
For `COc1ccc(-n2nnc3c(N4CCN(C(=O)CC5CCCC5)CC4)ncnc32)cc1`, in that order: -0.34 (inactive) and 0.31.
For `Cc1nc(-c2ccc(C)c(S(=O)(=O)N3CCC(C(=O)N4CCN(c5ccc(F)cc5)CC4)CC3)c2)no1`, the z-score by setting is: (stronger effect = lower value) 0.78 (inactive); under setting [1], 0.51.
On to `COc1ccc(CN2CCCC2c2cc(C)on2)cc1CN1CCOCC1` (stereo not drawn), for which the z-score reads like this: (stronger effect = lower value) -1.52 (inactive); under setting [1], -0.66.
For the compound `COc1cc(C2OC(c3ccccc3)=NN2C(C)=O)ccc1O` (stereo not drawn), the z-score is, setting by setting: (stronger effect = lower value) -1.46 (inactive); under setting [1], -1.53.
For `COc1ccc(-c2cc(Oc3cccc(C(=O)NC4CCCCC4)c3)ncn2)cc1`, in that order: 1.55 (inactive) and 1.41.
For `CC(=O)N1CCc2cc(N3CC(C(=O)N4CCC5(CC4)OCCO5)CC3=O)ccc21` (stereo not drawn), in that order: -1.2 (inactive) and -0.84.
For `CC1CCN(CCCNC(=O)Cc2ccc(NC(=O)N3CCSc4ncccc43)cc2)CC1` the same measures were 1.04 (inactive) and 0.79.
On to `CCCCC/C=C\C/C=C\CCCCCCCCCC(=O)O`, for which the z-score is -3.44 (active) (stronger effect = lower value) and -3.23 under setting [1].
For `O=C(Nc1ccc(F)cc1)c1ccccn1` the same measures were -3.6 (inactive) and -3.98.
Consider `Cc1noc2c1C(c1ccc(Cl)cc1)C1=C(CC(c3ccc(O)cc3)CC1=O)N2` (stereo not drawn), for which the z-score is, setting by setting: (stronger effect = lower value) -1.06 (inactive); under setting [1], 0.58.
In the case of `COc1cccc(N2C(=O)c3cc(C)nn3CC2(C)C(=O)NCc2ccccc2)c1` (stereo not drawn), the z-score by setting is: (stronger effect = lower value) 0.09 (inactive); under setting [1], -0.96.
For `O=C(COc1ccccc1)Nc1noc(-c2ccccc2)n1`, the z-score was -2.24 (inactive) (stronger effect = lower value) and -0.92 under setting [1].
For `Cn1cc(CN2CCC(C(=O)N3CCCC3)CC2)c2cc(Cl)ccc21`, in that order: -1.08 (inactive) and -0.88.
For `CCN(CC)C(=O)CSc1nnc2c3ccccc3nc(-c3ccccc3)n12`, in that order: 2.11 (inactive) and 1.21.
For `CCCN(C)S(=O)(=O)c1c(C)[nH]c(-c2nnc(C3CCC3)o2)c1C`, in that order: 0.79 (inactive) and 0.59.
With `CCOc1ccc(-c2cc(C(=O)Oc3ccc(OC)cc3)no2)cc1`, the z-score is -0.02 (inactive) (stronger effect = lower value) and 0.37 under setting [1].
As to `Cc1ccc2c(c1)c1c(n2CC(O)CNCc2ccccc2)CCCC1` (stereo not drawn), the z-score runs as follows: (stronger effect = lower value) -2.96 (active); under setting [1], -0.69.
For `CCCCC[C@@](C)(O)/C=C/[C@H]1C=CC(=O)[C@@H]1C/C=C\CCCC(=O)O`, in that order: -0.26 (inactive) and 0.66.
As for `CN1CCN(CCNC(=O)c2cnc3sc4c(n3c2=O)CCC4)CC1`, the z-score runs as follows: (stronger effect = lower value) -0.87 (inactive); under setting [1], -0.3.
For `CCN(CCCNC(=O)c1cccn2c(=O)c3ccccc3nc12)c1cccc(C)c1` the same measures were 1.29 (inactive) and 1.6.
For the compound `COc1ccc(C2CC(c3c(O)n(C)c(=O)n(C)c3=O)=NN2)cc1` (stereo not drawn), the z-score runs as follows: (stronger effect = lower value) 0.56 (inactive); under setting [1], 0.56.
For `Cc1ccc(C)c(Cn2cccc(S(=O)(=O)N3CCCC3)c2=O)c1`, in that order: 1.03 (inactive) and 0.96.
For `Cc1nc(-c2cc(S(=O)(=O)N3CCN(c4ccccc4F)CC3)c(C)s2)cs1`, the z-score is 1.43 (inactive) (stronger effect = lower value) and 0.83 under setting [1].
For `CCCN(CCC)CCNc1cc(C)nc2c(-c3ccccc3OC)c(C)nn12`, in that order: 1.1 (inactive) and -0.02.
Take `CCC(C)(C)NC(=O)CN(C)S(=O)(=O)c1cc2c(cc1Cl)NC(=O)CO2`: the z-score runs as follows: (stronger effect = lower value) 0.45 (inactive); under setting [1], -0.29.
For `CCOC(=O)CC1=CC(SCC(=O)c2cc(C)ccc2C)=Nc2ccccc2N1`, in that order: 0.16 (inactive) and 0.19.
For `O=C(O)c1c[nH]c2ccc(S(=O)(=O)NC3CCCCNC3=O)cc2c1=O` (stereo not drawn) the same measures were 1.32 (inactive) and 1.13.
Regarding `CN(C)C(=O)CN1C(=O)COc2ccc(C(=O)NCc3ccc4c(c3)OCO4)cc21`, the z-score is, setting by setting: (stronger effect = lower value) 0.4 (inactive); under setting [1], 0.23.
As to `COC(=O)C1=CN(C)S(=O)(=O)N=C1C`, the z-score is, setting by setting: (stronger effect = lower value) 1.05 (inactive); under setting [1], 0.71.
For `CC(C)NC(=O)Cc1csc(NC(=O)C2CC2)n1`, the z-score was 0.37 (inactive) (stronger effect = lower value) and -0.55 under setting [1].
Turning to `c1ccc(CCNc2c3c(nc4nncn24)CCC3)cc1`, the z-score (stronger effect = lower value) is 0.56 (inactive) and the z-score under setting [1] was 0.78.
